Compounds without any hit were thinned out: in the full panel of roughly 83,000, 20% have a hit.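 Interpretation: 100, growth as untreated; towards 0, rising growth inhibition; 0, no net growth; 0 to -100, cell death. Compounds scoring below 10 were considered active.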 Activity calls are given as the source filed them.
Test system: 786-0 renal
Test: NCI-60 one-dose screen, 48 h (100 = growth as untreated, 0 = no growth, -100 = all killed)
Conditions: 10 µM unless noted

| SMILES | growth |
| --- | --- |
| NC(N)=N/N=C(/c1ccccc1)c1ccc(Cl)cc1 | 69.1% (inactive) |
| O=C(Nc1nc(-c2ccc(Cl)cc2)cs1)c1cc(O)c(O)c(O)c1 | 11.5% (inactive) |
| CC(=O)Oc1ccc(C2OC(c3ccc4ccccc4c3OC(C)=O)=NN2C(C)=O)c(OC(C)=O)c1 (stereo unspecified) | 5.71% (active) |
| Fc1ccc(-c2nnc(-c3c(-c4ccc(F)cc4)nc4ncccn34)o2)cc1 | 93.1% (inactive) |
| COc1ccc(/C=C(\C#N)c2ccccc2)cc1 | 102% (inactive) |
| C=C(C)[C@H]1CC/C(C)=C/CC[C@]2(C)O[C@H]2CC/C(C=O)=C\C1O (stereo partly specified) | 115% (inactive) |
| O=c1ccn(C2OC(CO)C(O)C2F)c(=O)[nH]1 (stereo unspecified) | 99.2% (inactive) |
| COc1cccc(-c2nnc(N)o2)c1 | 100% (inactive) |
| O=c1cc(-c2cccnc2)oc2c1ccc1ccccc12 | 81.3% (inactive) |
| COc1ccc(-c2cn(-c3ccccc3)c(-c3ccccc3)n2)cc1OC | 83.7% (inactive) |
| COc1cc(Oc2cc(-c3cccnc3)ccc2NC(=O)Nc2ccc(F)cc2F)cc(OC)c1OC | 100% (inactive) |
| ClC1=C(Cl)C(Cl)=C(Cl)C1=C/C=C/c1ccccc1 | -71.3% (active) |
| CNc1ccc(CSc2ccc(Cl)cc2)cc1 | 71% (inactive) |
| C/C(=C\CCc1ccoc1)CC/C=C(\C)CCCN1CCC(CO)CC1 | 48.5% (inactive) |
| Oc1ccc(Cc2ccc(O)c(C3CC(c4ccc(Cl)cc4)=NN3)c2)cc1C1CC(c2ccc(Cl)cc2)=NN1 (stereo unspecified) | 18.2% (inactive) |
| CSc1nc2c(c(=O)n1C)C(c1ccccc1)C1=C(N2)/C(=C/c2ccccc2)CCC1 (stereo unspecified) | 54.6% (inactive) |
